Results published in publication PMC5700166.
Positions count from the first letter of the chain named.

Key:
Assay in all cases: protein-binding microarray (PBM); PBM: ~300 nM protein, 6 mM HEPES pH 7.8, 80 mM KCl, 0.5 mM EDTA, 0.5 mM EGTA, 6% glycerol, 35 ng/ul poly-dIdC, 1% milk, 1 h, room temperature; Ap Aiptasia and Nv Nematostella (sea anemones) / Co Capsaspora / Aq Amphimedon (sponge) / Dm Drosophila / Hu human; RHD is the Rel homology domain; high values mean tight binding
Conditions in all cases: dsDNA, one strand shown
[1] = molecular target: T1, GST-Ap-NF-kB RHD (Exaiptasia pallida (Aiptasia), UniProt A0A913YAJ5 2-422)
T1 sequence: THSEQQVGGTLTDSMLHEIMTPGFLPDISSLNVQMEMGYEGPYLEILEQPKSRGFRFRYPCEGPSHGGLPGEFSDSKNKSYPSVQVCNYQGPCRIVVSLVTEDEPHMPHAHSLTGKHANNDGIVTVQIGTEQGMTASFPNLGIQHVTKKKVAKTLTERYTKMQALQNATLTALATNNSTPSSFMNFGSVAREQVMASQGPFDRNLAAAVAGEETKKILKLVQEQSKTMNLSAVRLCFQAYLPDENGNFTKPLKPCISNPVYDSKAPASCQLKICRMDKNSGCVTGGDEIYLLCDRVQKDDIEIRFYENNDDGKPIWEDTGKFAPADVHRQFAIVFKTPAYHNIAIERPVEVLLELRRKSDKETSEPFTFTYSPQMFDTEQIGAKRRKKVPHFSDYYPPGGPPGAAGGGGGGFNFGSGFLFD

[2] = molecular target: T2, GST-Nv-NF-kB (Cys allele) (Nematostella vectensis, UniProt E5G601 2-411)
T2 sequence: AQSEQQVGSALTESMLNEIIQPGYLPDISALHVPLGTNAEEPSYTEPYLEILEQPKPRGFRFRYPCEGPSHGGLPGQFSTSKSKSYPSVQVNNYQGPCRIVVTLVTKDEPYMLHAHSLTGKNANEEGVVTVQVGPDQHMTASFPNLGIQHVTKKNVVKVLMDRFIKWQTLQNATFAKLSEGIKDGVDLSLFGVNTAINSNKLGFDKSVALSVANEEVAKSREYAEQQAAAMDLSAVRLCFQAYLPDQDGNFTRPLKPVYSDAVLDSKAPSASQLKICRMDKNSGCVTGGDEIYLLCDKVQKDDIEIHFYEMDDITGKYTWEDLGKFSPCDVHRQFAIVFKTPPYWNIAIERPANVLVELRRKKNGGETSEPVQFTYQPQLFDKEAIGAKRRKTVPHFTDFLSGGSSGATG

[3] = molecular target: T3, GST-Nv-NF-kB (Ser allele) (Nematostella vectensis, UniProt A7UNT2 2-411)
T3 sequence: T2 sequence with Q21R, C66S, S207N, E215Q, V217A, E225K, A268E, D399E

[4] = molecular target: T4, GST-Co-NF-kB (Capsaspora owczarzaki, UniProt F1ARL5 200-546)
T4 sequence: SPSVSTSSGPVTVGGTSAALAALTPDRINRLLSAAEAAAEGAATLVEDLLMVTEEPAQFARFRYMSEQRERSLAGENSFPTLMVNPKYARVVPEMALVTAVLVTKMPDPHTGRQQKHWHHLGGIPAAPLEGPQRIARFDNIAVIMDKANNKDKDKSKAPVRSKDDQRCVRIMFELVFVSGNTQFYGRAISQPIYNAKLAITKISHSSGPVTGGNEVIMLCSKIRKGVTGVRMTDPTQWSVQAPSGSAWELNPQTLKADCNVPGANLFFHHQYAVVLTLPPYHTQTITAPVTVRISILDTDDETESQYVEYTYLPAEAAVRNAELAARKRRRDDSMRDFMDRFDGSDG

[5] = molecular target: T5, GST-Dm-Relish (Drosophila melanogaster, UniProt Q94527 99-473)
T5 sequence: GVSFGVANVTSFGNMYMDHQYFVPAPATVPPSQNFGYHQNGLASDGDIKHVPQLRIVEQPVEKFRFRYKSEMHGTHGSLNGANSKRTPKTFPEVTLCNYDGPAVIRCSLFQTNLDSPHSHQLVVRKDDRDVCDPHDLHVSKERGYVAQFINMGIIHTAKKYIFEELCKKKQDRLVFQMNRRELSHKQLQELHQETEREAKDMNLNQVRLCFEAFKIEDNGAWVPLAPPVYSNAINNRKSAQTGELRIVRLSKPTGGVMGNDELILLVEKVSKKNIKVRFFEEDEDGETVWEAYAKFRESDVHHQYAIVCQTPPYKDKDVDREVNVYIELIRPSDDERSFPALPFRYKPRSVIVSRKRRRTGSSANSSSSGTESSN

[6] = molecular target: T6, GST-Aq-NF-kB (Amphimedon queenslandica, UniProt A9Y5G7 2-389)
T6 sequence: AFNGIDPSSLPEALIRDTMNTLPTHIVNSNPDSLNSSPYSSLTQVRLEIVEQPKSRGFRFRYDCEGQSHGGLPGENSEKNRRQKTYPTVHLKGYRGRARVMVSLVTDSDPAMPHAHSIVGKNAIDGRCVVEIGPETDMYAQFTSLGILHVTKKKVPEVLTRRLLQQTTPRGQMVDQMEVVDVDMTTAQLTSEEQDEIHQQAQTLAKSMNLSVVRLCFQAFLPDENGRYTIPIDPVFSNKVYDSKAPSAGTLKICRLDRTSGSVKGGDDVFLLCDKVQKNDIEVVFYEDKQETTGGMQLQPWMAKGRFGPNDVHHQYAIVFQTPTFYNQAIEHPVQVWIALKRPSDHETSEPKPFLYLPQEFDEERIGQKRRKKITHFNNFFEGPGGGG

[7] = molecular target: GST-Hu-p50 (Homo sapiens, UniProt P19838 7-356)
GST-Hu-p50, sequence (P19838 7-356): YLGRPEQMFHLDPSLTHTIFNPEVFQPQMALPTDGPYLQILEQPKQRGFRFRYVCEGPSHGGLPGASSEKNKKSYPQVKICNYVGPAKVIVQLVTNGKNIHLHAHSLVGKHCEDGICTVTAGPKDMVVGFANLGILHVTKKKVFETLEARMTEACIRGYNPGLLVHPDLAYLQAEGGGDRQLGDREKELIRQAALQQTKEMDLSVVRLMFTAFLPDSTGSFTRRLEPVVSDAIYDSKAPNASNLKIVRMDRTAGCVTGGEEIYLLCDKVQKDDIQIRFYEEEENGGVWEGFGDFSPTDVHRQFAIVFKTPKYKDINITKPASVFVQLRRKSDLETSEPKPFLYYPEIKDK

Sequence	binding signal [1]	binding signal [2]	binding signal [3]	binding signal [4]	binding signal [5]	binding signal [6]	binding signal [7]
CCGATTAACATCAGGGGGTTTAATGATGTTAATCGGGTCTTGATTCGCTTGACGCTGCTG	6.88 z-score	5.26 z-score	6.77 z-score	2.64 z-score	7.87 z-score	5.24 z-score	6.62 z-score
CCGATTAACATCACGGGTATTCCTGATGTTAATCGGGTCTTGATTCGCTTGACGCTGCTG	4.85 z-score	5.05 z-score	3.76 z-score	1.3 z-score	6.78 z-score	5.48 z-score	3.53 z-score
CCGATTAACATCAGGGGGGATTATGATGTTAATCGGGTCTTGATTCGCTTGACGCTGCTG	8.28 z-score	6.89 z-score	7.27 z-score	7.08 z-score	6.91 z-score	6.21 z-score	6.82 z-score
CCGATTAACATCAGGGGAAAAAATGATGTTAATCGGGTCTTGATTCGCTTGACGCTGCTG	6.24 z-score	8.26 z-score	10.4 z-score	11.1 z-score	4.87 z-score	6.42 z-score	6.22 z-score
CCGATTAACATCAAAGAACCCCCTGATGTTAATCGGGTCTTGATTCGCTTGACGCTGCTG	8 z-score	6.95 z-score	7.44 z-score	3.51 z-score	8.69 z-score	6.42 z-score	6.47 z-score
CCGATTAACATCAAAACCCCCCATGATGTTAATCGGGTCTTGATTCGCTTGACGCTGCTG	8.56 z-score	6.62 z-score	6.57 z-score	4.66 z-score	9.53 z-score	7.39 z-score	6.77 z-score
CCGATTAACATCAGGGGAACGGATGATGTTAATCGGGTCTTGATTCGCTTGACGCTGCTG	4.83 z-score	5.28 z-score	6.1 z-score	4.35 z-score	1.58 z-score	3.47 z-score	3.91 z-score
CCGATTAACATCAGGGCTGCCCCTGATGTTAATCGGGTCTTGATTCGCTTGACGCTGCTG	4.09 z-score	3.62 z-score	1.89 z-score	1.21 z-score	4.09 z-score	6.85 z-score	3.48 z-score
CCGATTAACATCAAAAGGGGATATGATGTTAATCGGGTCTTGATTCGCTTGACGCTGCTG	4.87 z-score	5.63 z-score	7.56 z-score	2.09 z-score	2.06 z-score	3.8 z-score	4.41 z-score
CCGATTAACATCACGTTTTCCCCTGATGTTAATCGGGTCTTGATTCGCTTGACGCTGCTG	7.13 z-score	7.87 z-score	10.1 z-score	8.47 z-score	4.49 z-score	5.5 z-score	5.96 z-score
CCGATTAACATCAGGGGGGTTTATGATGTTAATCGGGTCTTGATTCGCTTGACGCTGCTG	7.17 z-score	5.54 z-score	6.69 z-score	4.39 z-score	8.97 z-score	6.15 z-score	6.31 z-score
CCGATTAACATCACGGCATTCCCTGATGTTAATCGGGTCTTGATTCGCTTGACGCTGCTG	2 z-score	2.64 z-score	2.35 z-score	1.73 z-score	2.31 z-score	3.81 z-score	1.4 z-score
CCGATTAACATCAGGGTAAGTACTGATGTTAATCGGGTCTTGATTCGCTTGACGCTGCTG	2.48 z-score	3.05 z-score	2.93 z-score	1.85 z-score	7.08 z-score	5.82 z-score	2.3 z-score
CCGATTAACATCACAAAATTCCCTGATGTTAATCGGGTCTTGATTCGCTTGACGCTGCTG	5.93 z-score	8.61 z-score	8.58 z-score	5.01 z-score	6.16 z-score	6.82 z-score	6.04 z-score
CCGATTAACATCAATTCCCCAGGTGATGTTAATCGGGTCTTGATTCGCTTGACGCTGCTG	5.33 z-score	5.44 z-score	6.65 z-score	6.18 z-score	2.37 z-score	3.8 z-score	4.94 z-score
CCGATTAACATCACAGAAATCCCTGATGTTAATCGGGTCTTGATTCGCTTGACGCTGCTG	4.33 z-score	3.88 z-score	3.79 z-score	1.43 z-score	5.77 z-score	3.9 z-score	3.37 z-score
CCGATTAACATCAGGGGGGTGAATGATGTTAATCGGGTCTTGATTCGCTTGACGCTGCTG	3.76 z-score	4.08 z-score	4.43 z-score	5.24 z-score	4.14 z-score	4.32 z-score	4.12 z-score
CCGATTAACATCAGGGAAAATAATGATGTTAATCGGGTCTTGATTCGCTTGACGCTGCTG	3.42 z-score	6.84 z-score	8.05 z-score	5.52 z-score	2.1 z-score	4.47 z-score	4.74 z-score
CCGATTAACATCAGAGAATCCCCTGATGTTAATCGGGTCTTGATTCGCTTGACGCTGCTG	9.54 z-score	9.8 z-score	10.9 z-score	3.37 z-score	8.56 z-score	7.28 z-score	6.99 z-score
CCGATTAACATCAAACATTCCCCTGATGTTAATCGGGTCTTGATTCGCTTGACGCTGCTG	6.81 z-score	9.14 z-score	9.23 z-score	7.01 z-score	4.9 z-score	6.75 z-score	5.95 z-score
CCGATTAACATCAGGGGGAACTATGATGTTAATCGGGTCTTGATTCGCTTGACGCTGCTG	6.91 z-score	5.64 z-score	7.61 z-score	9.06 z-score	4.89 z-score	4.97 z-score	5.9 z-score
CCGATTAACATCAGGGAAAGTTATGATGTTAATCGGGTCTTGATTCGCTTGACGCTGCTG	3.92 z-score	6.93 z-score	6.19 z-score	4.08 z-score	2.29 z-score	6.81 z-score	4.76 z-score
CCGATTAACATCACGGGGGATTCTGATGTTAATCGGGTCTTGATTCGCTTGACGCTGCTG	8.95 z-score	7.68 z-score	8.48 z-score	7.06 z-score	7.96 z-score	6.51 z-score	7.01 z-score
CCGATTAACATCAATTCCCACCCTGATGTTAATCGGGTCTTGATTCGCTTGACGCTGCTG	2.43 z-score	2.6 z-score	2.72 z-score	3.21 z-score	2.33 z-score	2.03 z-score	2.02 z-score
